hcDAF12 agonist: activators of H. contortus DAF-12 nuclear receptor | HEK293 hcDAF-12 lit1-tk-luc reporter, luminescence; 0% DMSO, 100% Δ7-dafachronic acid | activation, % at 6.8 µM | 1.4% of 370,000 active;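 active = activation above the mean of all tested compounds plus 3 SD, cut at about 5.5% in these data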
DAX1 inh-1: inhibitors of human orphan nuclear receptor DAX1 (NR0B1). inhibition, % at 6.75 µM. P51843. AID 504766. HEK293 Gal4-DAX1 luciferase reporter, luminescence. 0.99% of 340,000 active;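 active = inhibition above the mean over all tested compounds plus 3 SD, cut at about 4.2% in these data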;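 also: inhibition shows as a rise in luminescence from relieved DAX1 repression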
Target sequence (P51843 207-470 limits assumed): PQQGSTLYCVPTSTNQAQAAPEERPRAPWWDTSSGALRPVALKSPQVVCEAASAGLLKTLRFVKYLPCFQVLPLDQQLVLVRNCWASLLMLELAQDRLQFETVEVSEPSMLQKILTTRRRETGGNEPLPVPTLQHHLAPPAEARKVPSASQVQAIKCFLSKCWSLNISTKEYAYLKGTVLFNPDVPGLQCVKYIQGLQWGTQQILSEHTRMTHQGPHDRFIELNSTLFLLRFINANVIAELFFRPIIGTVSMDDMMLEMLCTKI
ssDAF-12 act: activators of S. stercoralis DAF-12 nuclear receptor; 1% of 370,000 active; HEK293 ssDAF-12/GRIP1 lit1-tk-luc reporter, luminescence; % of 3 µM dafachronic acid response; AID 652126; activation, % at 6.8 µM;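 active = activation above the mean over all tested compounds plus 3 SD, cut at about 0.9% in these data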
DAX1 inh-2: DAX1 (NR0B1) inhibition, primary screen. HEK293T StAR-luciferase reporter, SF-1/DAX-1 repression relief. inhibition, % at 6.8 µM. 1.1% of 370,000 active. AID 652010;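 active = inhibition above the mean over all tested compounds plus 3 SD, cut at about 3.6% in these data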;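 also: higher inhibition means more luminescence from relief of DAX-1 repression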
hgDAF12 agonist: agonists of H. glycines DAF-12 nuclear receptor; HEK293 GAL4-hgDAF12 UAS-luciferase reporter, agonist luminescence; normalized to butyrate control; AID 687014; activation, % at 6.8 µM; 1.8% of 370,000 active;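 active = activation above a cutoff set at the mean of all screened compounds plus 3 SD, cut at about 10% in these data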
A number is an active result; i = inactive; nt = no result given. In the library only some 4.1% were active in any assay of this set; here they are far more common.

SMILES	hcDAF12 agonist	DAX1 inh-1	ssDAF-12 act	DAX1 inh-2	hgDAF12 agonist
Cc1ccc(C(=O)Nc2cnc3ccccc3c2)cc1	i	i	i	i	i
Fc1ccc2[nH]c3c(Cl)ncnc3c2c1	i	i	1.0	i	i
CSc1nc2ccc(NC(=O)COc3ccccc3F)cc2s1	i	i	i	3.7	i
C(#CSCc1ccccc1)SCc1ccccc1	i	4.3	i	i	i
Cc1ccc(C(=O)CSc2nc3ccc(C(=O)NCCN4CCCCC4)cc3c(=O)[nH]2)cc1	5.6	i	i	i	i
Cc1onc(-c2ccccc2)c1C(=O)Nc1cccc(C#N)c1	i	i	i	i	11
CC1CCCCC1NC(=O)CCn1ccc2cc(S(=O)(=O)N3CCCC3)ccc21 (stereo unspecified)	nt	i	nt	nt	nt
CC(NCc1ccco1)C(=O)N1CCN(c2cccc(C(F)(F)F)c2)CC1 (stereo unspecified)	i	nt	i	i	i
O=C(COc1ccccc1)NNc1nc2c(F)cccc2s1	i	i	i	i	i
CC(=O)c1cccc(NC(=S)NCCC2=CCCCC2)c1	i	i	i	i	i
CCC/C(=C1/c2ccccc2C(=O)N1c1ccccc1)c1ccc(C=O)o1	i	nt	i	i	i
COc1cc(-c2nc3ccc(N4CCN(C)CC4)cc3[nH]2)cc(OC)c1OC	i	i	i	i	i
COc1ccc(CCNC(=O)c2c[nH]c3ccc(F)cc3c2=O)cc1OC	i	i	i	i	i
CCCCCCCCNS(=O)(=O)CC1NCc2ccccc21 (stereo unspecified)	i	nt	i	i	i
CCOC(=O)[C@]12CCCC=C1N(Cc1ccc(OC)cc1)C(=O)[C@@H]2CC(=O)N1CCSCC1	i	nt	i	i	i
Cc1ccc(CNc2ccc3c(c2)ncn3C(C)(C)C)cc1	i	6.6	i	4.1	i
COc1ccc(NS(=O)(=O)c2cccc(C(=O)NCC(c3ccc(OC)cc3)N3CCCC3)c2)cc1 (stereo unspecified)	i	i	i	4.2	i
COc1ccc(-c2nc3ccc(N4CCN(C)CC4)cc3c(=O)[nH]2)cc1	i	5.0	i	i	i
Cc1ccc(/C=N/Nc2ccc(C(=O)O)cc2)s1	i	i	i	i	i
COc1ccc(NC(=O)Nc2ccc(F)cc2F)cc1	i	i	1.1	i	i
Nc1ccc(Nc2nc(-c3cccs3)cs2)cc1	i	i	i	i	i
CC(C)CN1CN2Cc3cc(F)ccc3C2CS1(=O)=O (stereo unspecified)	i	nt	i	i	i
Cc1cccc(C2Nc3cccc4cccc(c34)N2)c1	5.7	i	1.2	i	i
CCN(CC1CCCO1)C(=O)CCc1nnc(Cc2ccc3c(c2)OCO3)o1 (stereo unspecified)	i	i	i	i	i
CC(C)Cn1c(N)c(C(=O)COC(=O)c2cnc(Cl)c(Cl)c2)c(=O)n(C)c1=O	i	i	i	i	i
SMILES	hcDAF12 agonist	DAX1 inh-1	ssDAF-12 act	DAX1 inh-2	hgDAF12 agonist
COc1ccc2nc(SC)c(C#N)cc2c1	i	i	i	i	i
O=C(Nc1ccccc1C(=O)NC(Cc1c[nH]c2ccccc12)C(=O)O)c1ccco1 (stereo unspecified)	i	i	1.4	i	i
Cn1c(SCc2ccc(C#N)cc2Cl)nc2ccccc21	i	4.3	i	i	12.3
COC(=O)C1CN(Cc2ccc(F)cc2)CCS(=O)(=O)N1Cc1cn(Cc2ccc(Cl)cc2)nn1 (stereo unspecified)	i	nt	i	i	i
Cc1c(N=Cc2ccc(O)c(Br)c2)cccc1[N+](=O)[O-]	6.1	i	1.1	i	i
CC(=O)c1c(C)oc2c1cc(O)c1ccccc12	i	i	i	i	i
O=C1c2ccccc2C(=O)N1CN(C(=O)COc1ccc(Cl)cc1Cl)c1cccc(F)c1	5.9	i	i	i	i
CC(=O)c1c(N2CCN(C)CC2)nc(=S)n(-c2cc(C)ccc2C)c1C	i	i	i	i	i
C=CCc1cc(Cl)ccc1OCCNCCCOC	i	7.1	i	i	i
CCOc1ccc(OCC)c(NC(=O)c2ccc(CNc3c(N4CCCC4)c(=O)c3=O)cc2)c1	i	6.3	i	i	i
CN(CC(=O)Nc1ccccc1C(F)(F)F)C(=O)c1ccc(N2C(=O)CCC2=O)cc1	i	4.5	i	i	i
O=C(NNC(=O)c1cc2cc(Br)ccc2oc1=O)c1ccc(O)cc1	i	i	2.5	i	i
CC1CCCCC12NC(=O)N(CC(=O)NCCc1ccc(F)cc1)C2=O (stereo unspecified)	i	i	i	i	i
O=c1c2ccccc2ncn1-c1ccc([N+](=O)[O-])cc1Cl	i	5.0	i	i	i
CC(C)(C)c1ccc(C(=O)Nc2cccc(S(=O)(=O)NC3=NCCC3)c2)cc1	i	i	i	4.0	i
COc1ccc(OCCNC(=O)c2ccccc2Cl)cc1	i	i	i	i	i
O=C(Nc1ccc(F)cc1)Nc1c(-c2ccc(C(F)(F)F)cc2)nc2ncccn12	i	nt	i	i	i
c1ccc2c(c1)Cc1cc3ccccc3nc1-2	17	i	1.2	i	15
COc1ccc(C(=O)/C=C/Nc2cc(C)on2)cc1	i	i	i	i	12.3
Cc1cc(NC(=O)CSc2nc3sc4c(c3c(=O)n2C)CCCC4)no1	i	i	i	i	i
CCCn1c(N)c(N(CCOC)C(=O)c2cc(C)cc(C)c2)c(=O)[nH]c1=O	i	i	i	i	i
Cc1ccnc(NC(=O)Nc2ccc3c(c2)OCO3)c1	i	i	i	i	12
CC(=O)N1N=C2c3ccccc3CCC2C1c1cccs1 (stereo unspecified)	i	nt	i	i	i
O=C(CO/N=C/c1ccccc1OC(F)F)N1CCc2ccccc21	6.5	i	i	i	i
Cc1csc(NC(=O)c2ccc(COc3ccc(Cl)c(Cl)c3)o2)n1	i	nt	i	i	i
SMILES	hcDAF12 agonist	DAX1 inh-1	ssDAF-12 act	DAX1 inh-2	hgDAF12 agonist
NC(=O)c1ccc(NC(=O)COC(=O)c2cc3c(s2)CCC3)cc1	i	i	i	i	i
COC(=O)[C@]12C[C@H](CC(=O)NCCc3ccccc3OC)C(=O)N(Cc3ccc4c(c3)OCO4)C1=C[C@H](C(C)(C)C)O[C@@H]2C	i	nt	i	i	i
COc1ccc(Cn2c(O)c(C=Nc3ccc(OC)cc3)c3ccccc3c2=O)cc1	i	i	i	i	i
COc1cccc(-c2cc(C(=O)NCC3CCCO3)on2)c1 (stereo unspecified)	i	i	i	i	11.2
COC[C@H]1CCCN1c1ccc2c(c1)O[C@H]1CCN(C1)S2(=O)=O	i	nt	i	i	i
O=C(Nc1ccc(Cl)cc1)c1ccc2snnc2c1	6.2	i	i	i	10.9
CCN(CC)Cc1c(NC(=O)c2ccccc2)sc(C)c1C	i	i	i	i	11
CCN1CCN(c2ccc(S(=O)(=O)N3CCOCC3)cc2NC(=O)c2ccc(C)cc2C)CC1	i	i	i	3.9	i
O=[N+]([O-])c1cccnc1NCCc1c[nH]c2ccccc12	i	i	1.0	i	12
Cc1cc(/C=C2\SC(=S)NC2=O)c(C)n1-c1cccc(O)c1	i	5.3	i	i	i

Screens from PubChem BioAssay.
